Assay outcomes: PubChem, National Center for Advancing Translational Sciences (NCATS)
SMN2 splice enh – qHTS Assay for Enhancers of SMN2 Splice Variant Expression. HEK293 SMN2-luciferase splicing reporter, luminescence, 30-36 h. Potency, µM (doses to about 46.1 µM), for the others: at the top dose activity change, positive = activation, hits mostly activators. 210,000 compounds, 2.8% hits. AID 1458, 2008; note: % of control where 0% means no effect; nearly all actives have a fitted effect of over 55% in size
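HEK293 cells carry an SMN2 minigene-luciferase reporter in which exon 7 inclusion puts luciferase in frame. Cells were seeded at 2000 cells/well, attached for 10-12 hours, then exposed to compounds for 30-36 hours at 37C before ONE-Glo luminescence.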
FLuc counter – qHTS profiling assay for firefly luciferase inhibitor/activator using purifed enzyme and Km concentrations of substrates (counterscreen for miR-21 project). Luciferin 4-monooxygenase (Photinus pyralis), P08659. purified FLuc, Km substrates, luminescence inhibition. Potency, µM (highest dose often 57.5 µM), for the others: at the highest dose activity change, negative = inhibition, most hits filed as inhibitors. 360,000 compounds, 6.9% hits. AID 588342, 2011;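 note: plate controls were vehicle for no effect and reference inhibitor for full effect; nearly all actives have a fitted effect of over 55% in size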
Target sequence (P08659 whole entry, looked up): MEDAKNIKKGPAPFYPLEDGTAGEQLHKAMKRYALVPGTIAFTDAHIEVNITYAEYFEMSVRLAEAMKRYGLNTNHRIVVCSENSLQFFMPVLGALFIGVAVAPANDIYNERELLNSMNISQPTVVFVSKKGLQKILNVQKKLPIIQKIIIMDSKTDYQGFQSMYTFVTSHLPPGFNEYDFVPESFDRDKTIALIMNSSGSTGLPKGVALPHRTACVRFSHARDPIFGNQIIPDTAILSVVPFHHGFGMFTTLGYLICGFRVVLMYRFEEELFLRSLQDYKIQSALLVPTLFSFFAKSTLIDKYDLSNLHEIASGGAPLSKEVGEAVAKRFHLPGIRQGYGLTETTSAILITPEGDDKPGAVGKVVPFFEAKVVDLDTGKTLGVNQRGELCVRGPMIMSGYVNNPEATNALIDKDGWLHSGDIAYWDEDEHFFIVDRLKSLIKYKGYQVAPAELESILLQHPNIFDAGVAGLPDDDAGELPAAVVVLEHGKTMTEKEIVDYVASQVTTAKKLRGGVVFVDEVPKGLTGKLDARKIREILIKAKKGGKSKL
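Purified P. pyralis luciferase, 10 nM final, with Km-level 10 uM D-luciferin and 10 uM ATP in 50 mM Tris acetate pH 7.5, 10 mM Mg acetate, 0.01% Tween-20, 0.05% BSA; 6-point qHTS titration about 60 µM downward; luminescence read.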
ELG1 genotoxic – qHTS screen for small molecules that induce genotoxicity in human embryonic kidney (HEK293T) cells expressing luciferase-tagged ELG1. HEK293T ELG1-luciferase reporter, luminescence, 16 h. Potency, µM (titrated, usually from 46 µM), for the others: top-dose activity change, positive = activation, actives largely listed as activators. 330,000 compounds, 1.3% hits. AID 504466, 2011; note: % of control where 0% means no effect; nearly all actives have a fitted effect of over 60% in size
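Genotoxicity was scored as increased ELG1-luciferase reporter signal, measured by ONE-Glo luminescence (30 min, room temperature). Compound or vehicle exposure of the HEK293T reporter cells lasted 16 hr at 37°C.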
NPC1 prom act – qHTS Assay for NPC1 Promoter Activators; Huh7 NPC1 promoter luciferase reporter, 24 h; Potency, µM (highest dose often 9.22 µM), without a hit: at the highest dose activation, most hits filed as activators; 320,000 compounds, 2.4% hits; AID 485313, 2010; note: % of control where 0% means no effect; nearly all actives have a fitted effect of over 60% in size
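In 1536-well qHTS, Huh7 cells harboring an NPC1 promoter–luciferase construct received compound for 24 h; activation was quantified by luminescence following luciferase reagent addition.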
Rab9 prom act – qHTS Assay for Rab9 Promoter Activators. 320,000 compounds, 2.8% hits. Potency, µM (series often up to 9.22 µM), for inactives: top-dose activation, negative = inhibition, most hits filed as activators. Huh7 Rab9 promoter-luciferase reporter, luminescence, 24 h; note: % of control where 0% means no effect; nearly all actives have a fitted effect of over 60% in size
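Promoter activation is measured as luciferase luminescence in Huh7 cells stably transfected with a Rab9 promoter–luciferase construct, following 24 h compound exposure at 37 °C and 10 min reagent incubation at ambient temperature.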
p53 reactivator – qHTS assay for re-activators of p53 using a Luc reporter | H1299 p53-A138V BP100-luciferase reporter, luminescence, 24 h | Potency, µM (doses to about 92.2 µM), without a hit: top-dose activity change, positive = activation, most hits filed as activators | 320,000 compounds, 0.063% hits | AID 504706, 2011; note: % of control where 0% means no effect; nearly all actives have a fitted effect of over 45% in size
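H1299 (p53-null), stable ts p53-A138V + BP100-Luc; 1000 cells/well, Opti-MEM/10% FBS; cpd 4 pt, 1:5; 24 h, 37 deg C, 5% CO2; detection reagent 10 min RT; luminescence.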
* = called active by the depositor; ? = inconclusive; . = no result given; [ ] = remark or other dose. In the library only some 7.3% were active in any assay of this set; here they are far more common. Calls come from the whole dose curve; as a rule, active = well fitted curve in the direction sought with a large enough effect; inconclusive = small, poorly fitted or top-dose-only effect, or another doubt; inactive = no such curve, though single readings can be large; an effect the other way counts as inactive or inconclusive. Potency is the fitted concentration of half-maximal effect.

SMILES	SMN2 splice enh	FLuc counter	ELG1 genotoxic	NPC1 prom act	Rab9 prom act	p53 reactivator
Cc1cc(C)c2c(c1)C(=O)/C(=C/c1ccc(C(=O)O)cc1)CC2	.	19µM*	14%	19%	20%	17%
Cc1ccc(C)c(CN2C(=O)c3ccccc3S(=O)c3ccc(C(=O)NCc4ccco4)cc32)c1 (configuration not stated)	11%	0%	.	.	.	.
O=C1CC[C@@]23CCCN2C(=O)CCCC3C1 (some centres not stated)	.	.	-2%	.	.	-1%
CCOc1ccc(NC(=O)CCn2cccn2)cc1	.	-6%	.	.	.	.
O=C(Cc1cn(-c2ccccc2)nc1-c1ccccc1)N1CCCCC1	.	1%	-8%	-2%	-2%	-1%
CC(C)(C)[C@@H]1COC(=O)[C@H](Cc2ccc(F)cc2)CC/C=C\C[C@@H](CC(=O)N(CCO)Cc2ccccc2)C(=O)N1	.	.	-5%	.	.	9%
Cc1cccc(N2CCN(C(=O)CN3C(=O)NC(C)(C)C3=O)CC2)c1C	.	-19%	4%	26%	27%	10%
COc1ccc2c(c1)c1c(c(=O)n(Cc3ccccc3)c(=O)n1Cc1ccccc1)n2C	.	-2%	.	.	.	.
Cc1ccc(Nc2nc(Oc3ccc(OCc4ccccc4)nn3)nc(N3CCOCC3)n2)cc1	?	2%[2.3 µM]	-4%	0%	2%	-3%
CC(=O)O[C@@H]1CC[C@]2(C)C(=C[C@@H]([C@@H]3C=C4C[C@@H](OC(C)=O)CC[C@]4(C)C4=C3[C@H]3C[C@@H]5O[C@@]6(CC[C@H](C)CO6)[C@@H](C)[C@@H]5[C@@]3(C)CC4)C3=C2CC[C@@]2(C)[C@H]4[C@@H](C)[C@]5(CC[C@H](C)CO5)O[C@@H]4C[C@H]32)C1	-9%[9.22 µM]	.	.	.	.	.
CN(C)c1cccc(C(=O)OCC(=O)Nc2nccs2)c1	8%	?	7%	14%	5%	?
CCS(=O)(=O)N1Cc2ccccc2CC1C(=O)Nc1ncc(C)s1 (configuration not stated)	13µM*	?	?	26%	?	2%
O=C(NCCc1ccc(Cl)cc1)C1CCC(CNc2c(N3CCCCC3)c(=O)c2=O)CC1 (configuration not stated)	-2%	-3%	0%	-4%	-6%	-1%
Cn1c(N2CCOCC2)c(/C=N/OC(=O)c2ccc(F)cc2)c2ccccc21	-70%	9.5µM*	-5%	-18%	-33%	-5%
COc1ccccc1OC(C)C(=O)Nc1cccc(-c2nc3ccccc3s2)c1 (configuration not stated)	.	11µM*	.	.	.	.
COc1ccccc1OC(C)C(=O)Nc1ccc2c(c1)OCCO2 (configuration not stated)	.	-19%	15%	-1%	0%	6%
COc1cccc(-c2noc(-c3ccc(Br)o3)n2)c1	22µM*	3µM*	?	2.5µM*	1.4µM*	-6%
Cc1ccc(C)n1-c1ccc(N2CCOCC2)nc1	14µM*	3%	?	4%	-14%	?
O=C(Nc1ccc(CN2CCCCC2)cc1)Nc1ccccc1Cl	?	17µM*	17%	22%	28%	-5%
CC(=O)Nc1cccc(C(=O)N/N=C/c2ccccc2F)c1	?	1.3µM*	7.3µM*	3.2µM*	0.79µM*	54%
COc1cc(/C=C(\C#N)C(=O)Nc2ccccn2)ccc1O	.	11µM*	?	-3%	-2%	23%
COc1cccc2cc(C(=O)c3ccccc3)oc12	?	9.5µM*	?	?	3.5µM*	20%
CSc1ccc(/C=N/Nc2cccc(C(=O)O)c2)cc1	0.25µM*	0.076µM*	0.073µM*	?	0.089µM*	-10%
Cc1ccc(Cn2c(C)c3cnn(CC(=O)N4CCN(c5cc(C)ccc5C)CC4)c(=O)c3c2C)cc1	-39%	?	.	.	.	.
Cc1ccc(NC2=CC(c3ccccc3F)N(c3ccc(C)cc3)C2=O)cc1 (configuration not stated)	18%	1%	.	.	.	.
SMILES	SMN2 splice enh	FLuc counter	ELG1 genotoxic	NPC1 prom act	Rab9 prom act	p53 reactivator
CC(C)C(=O)N1CCN(c2ccc(NC(=O)c3ccc([N+](=O)[O-])o3)cc2Cl)CC1	-1%	1%	-12%	-12%	-39%	0%
O=C(Nc1ccc2c(c1)OCO2)Nc1ccc(Br)cn1	13µM*	6µM*	7.3µM*	4µM*	1.6µM*	?
N#CCCN1CCN(C(=S)c2ccc(-c3cc(Cl)ccc3Cl)o2)CC1	-17%	-16%	-3%	-2%	1%	-1%
O=C(O)C1CCC[C@@H]2[C@@H]3CC(CN12)[C@@H]1CCCCN1C3 (some centres not stated)	10%	.	.	.	.	.
CC1C(=O)NN=C1C(=O)N/N=C/c1cccs1 (configuration not stated)	12%	?	8%	6%	4%	6%
CSC(=S)N/N=C/c1ccccc1	3%	15µM*	-2%	-2%	-4%	-1%
COCCN(CCOC)Cc1c(O)ccc2c1O/C(=C\c1ccco1)C2=O	.	-5%	-2%	-1%	-2%	-4%
CN(C)C(=O)c1ccc(NC(=O)c2sccc2-c2ccccc2)cc1	.	5%	-8%	1%	13%	-2%
O=C(Nc1ccccc1)O/N=C(\c1ccccc1)c1ccccn1	8%	-12%	4%	-1%	3%	21%
CCOc1ccc(/C=C2\SC(=S)N(C(C(=O)O)c3ccccc3)C2=O)cc1OC (configuration not stated)	.	19µM*	2%	-1%	-11%	-1%
COC(=O)c1ccc(C2OCC(C)(C)CO2)cc1	?	27µM*	19%	?	?	?
C=CCN1C(=O)C(CC(=O)O)S/C1=N/N=C/c1ccc(N(CC)CC)cc1 (configuration not stated)	.	21µM*	1%	3%	-2%	20%
O=C(O)CCSc1ncnc2sc(-c3ccccc3)cc12	.	21µM*	-7%	-23%	-27%	-12%
CCOC(=O)c1c(N)sc(C(=O)N(CC)CC)c1C	.	2%	0%	0%	-6%	-1%
Cc1ccnc(Nc2nc(-c3ccc(F)cc3)cs2)c1	.	0.85µM*	?	1.8µM*	2.5µM*	.
CN(CC(=O)Nc1ccc2c(c1)OCO2)S(=O)(=O)c1cccs1	.	17µM*	?	?	?	15%
CCOC(=O)c1ccc2c(c1)[nH]c(=S)n2CC	.	19µM*	21µM*	18%	?	-1%
NC(=O)c1ccc2nc(NC(=O)c3ccc(N)cc3)sc2c1	?	3µM*	16%	?	?	1%
CC(C)c1ccc(/C=C/C(=O)O)cc1	.	19µM*	1%	0%	-6%	-2%
COc1cc2nc(NCCc3ccccc3)n3nc(-c4cccnc4)nc3c2cc1OC	0%	-4%	.	.	.	.
COc1ccc(-c2nc3ccccc3s2)cc1NC(C)=O	11µM*	6.7µM*	16µM*	2.5µM*	2.2µM*	?
N[C@H](C(=O)O)[C@H](N)C(=O)O	-11%[9.22 µM]	.	.	.	.	.
O=C(/N=C1\NC(=O)C(F)(C(F)(F)F)S1)NC1CCCCC1 (configuration not stated)	?	13µM*	-3%	-4%	2%	?
O=C(Cn1nnc2ccccc21)NCc1ccccc1	11µM*	13µM*	7.3µM*	2.2µM*	3.2µM*	?
